What follows are sequences tested on VDR:RXRa (NR concentration 270 nM, RXRa partner concentration 90 nM) (assay: PBM binding z-score (relative to random genomic background probes); higher = stronger binding; sequences stand for … in GC…GCGATTGACAGCGTAGAATGAAGG).
Experimental: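 Protein-binding microarray (Agilent 4x180K custom design, double-stranded 60-nt probes: 5' GC cap, 34-nt variable region, 24-nt constant primer region; full probe sequence given). Purified or IVT nuclear receptor:RXRα heterodimers (3:1 NR:RXRα, mostly 270:90 nM) or homodimers were incubated for 1 h in PBS with 2% milk and no ligand, then detected with Alexa488 antibodies. Fluorescence from o1-orientation probes (~5 replicates averaged) was converted to z-scores against 500 random hg19 background probes. Variable regions are seed direct-repeat (DR0–DR5) sites, all their single-nucleotide variants and half-site ablations.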

Sequence	PBM binding z-score
CCGAGTAGGCTATGGGGCATTCAGGCAACGGTGA	-0.947
AGAATGAGGTTATCCGTAGATCAGGGAAGAAAGT	1.44
CAAGCTAGGTCAAGGTCAAAGTCGGTTTGTGCCA	5.24
AATACAGGGTCACTAGGCCAGAGTTGGTACGAAT	4.26
TCTCGGAGGACTCGAAGGTCAGAGCTTTCCAGAG	0.759
GCTAGCAGGCCATTTGGGTCACTCACTGACGGGC	0.766
CAAACTCGGTCAAGGTCAAAGTCGGTTTGTGCCA	4.95
ACTTACGGGTCAACGTGGTTATAGCACGCGTATA	4.96
GCGACTGGGGCATCATCAGGTTACCATAACTTAA	0.00777
ACTTACGGGTCAACGAGGTTATAGCCCGCGTATA	7.59
ATATTTAGGTTAAGGGTCATTCAGGTTGGTTCGC	5.46
CCTAGCAGGCCAATCTGGGTCTCTCAAGGCTTGA	-0.64
TCATATAGGTAATACAGATGAAAGTCGGCATCTA	0.886
CGTCCAAGATCAAGGTCAGTGAAAGAGACTCGAA	1.62
CGAACTAGGTCAAAGACAGTGAATCTCCGCACGC	1.36
GCTAGTTGGTCAGTAAAAGGTCACCCACCGGTCG	3.44
GCTAGTTGGTCAATAAAAGGTCACACACCGGTCG	4.16
CGTCCAAGGTCAGCAGGTCAGTGATAGCGACGTG	3.91
CCTACTGGGCCATAAAGGTCATTGATGCCGATAA	4.93
TCTAGCCGGCCAGAGGGTCACTCAAGAGGTACGG	1.41

Sequence	PBM binding z-score
TCAGACAGGTGAAGGGAACTCAGGTACGCAGTCG	0.951
AGAATGAAGTTAAGATCAGGGAAACAGAATACAT	-0.31
ATATGTAGGTTAAGGGTCATTCATGTTGGTTCGC	5.08
CCAGACAGGTGAAAGGTTACTCAGTCTGGTACGC	2.35
CCTTACGGGTCACGAGGTGATAGCACGACGAGCG	4.18
CTACCAAGGTGAACAGGGTCGTTGATTACTATTC	5.66
GGAACGAGGCCAAGTTGATAGCAGAGTTTGATGG	-0.548
GCTCGGAGGACTAGGTCAGAGCTTTGTCCGTAGA	-0.562
GGACCGAGGGCATTCGAGTTGATAGCATGGCGAT	3.66
TCCTGTAGATCAATAGAGGTTAAGAAAGTGCGCT	1.67
ATATGTAGGTTACATCCGGGTAATTCAGGCTATG	0.536
TAGCCTAGGTCATTCAGGGGCCAGTACAGAAAGC	3.33
GCAGACAGGTGAAATGCAGGTAACTCAGGGTGGC	-0.417
TCTATTAGTTGATTAGAGCAACCGAAACAGCGGA	0.404
CTTATTAGTTGACCATAAGGGCAACCGAAGCTCG	0.523
CCGACTGGGGCAGAAAGGTTACCCTACCATCCGG	0.717
CGAACGAGGGCATAAGTTGATAGCAAATGCCGAT	0.652
AGAATGAGGTTAAGATCAGGGATACAGAATACAT	1.47
ATATCTAGGTAAAGTTCAGTGAAAGATCGATAGA	1.53
CCTTGCGGGTCACGAGGTTATAGCACGACGAGCG	4.93

— the supplement of paper PMC6555819
